Screens from PubChem BioAssay.
KB-V1 cytotox = qHTS assay for MDR1-selective chemotherapeutics: Primary screen using the drug-selected MDR subline cells KB-V1 | KB-V1 MDR cells viability, CellTiter-Glo, 72 h | 400,000 compounds, 3.4% hits | Potency, µM (series often up to 46.1 µM), actives largely listed as cytotoxic; further: on the % scale 0 is the no-effect control and ±100 the full control effect; nearly all actives have a fitted effect of over 60% in size
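Luminescent ATP read-out (CellTiter-Glo, 10 min) measures survival of drug-selected KB-V1 MDR cells after 72 h, 37 degrees C compound exposure. Medium: phenol-red-free DMEM, 10% FBS. Values from fitted concentration-response curves.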
MCF10A rerep = A quantitative high throughput screen for small molecules that induce DNA re-replication in MCF 10a normal breast cells | MCF 10A DNA re-replication, Hoechst nuclear intensity, 48 h | Potency, µM (highest dose often 46.1 µM), for the others: top-dose activity, positive = re-replication, hits mostly activators | 350,000 compounds, 2.9% hits | AID 624296, 2012; further: % of control where 0% means no effect; nearly all actives have a fitted effect of over 50% in size
PTAP TSG101 blk = qHTS Assay for Iinhibitors of HIV-1 Budding by Blocking the Interaction of PTAP/TSG101. Potency, µM (top dose mostly 115 µM), without a hit: at the highest dose activity change, negative = inhibition, hits mostly inhibitors. Fluorescence polarization, FITC-PTAP peptide / Tsg101 binding. Tumor susceptibility gene 101 protein (Homo sapiens), Q99816. 340,000 tested, under 10 active; active means well fitted inhibition curve with a large enough effect in the main read-out, with a control signal flat, not every such curve was filed as active; inconclusive means small, poorly fitted or top-dose-only effect, or effect the other way, or a change in a side signal; inactive means no such curve, though single readings can be large or run the other way; further: % of control where 0% means no effect
Target sequence (Q99816 whole entry, looked up): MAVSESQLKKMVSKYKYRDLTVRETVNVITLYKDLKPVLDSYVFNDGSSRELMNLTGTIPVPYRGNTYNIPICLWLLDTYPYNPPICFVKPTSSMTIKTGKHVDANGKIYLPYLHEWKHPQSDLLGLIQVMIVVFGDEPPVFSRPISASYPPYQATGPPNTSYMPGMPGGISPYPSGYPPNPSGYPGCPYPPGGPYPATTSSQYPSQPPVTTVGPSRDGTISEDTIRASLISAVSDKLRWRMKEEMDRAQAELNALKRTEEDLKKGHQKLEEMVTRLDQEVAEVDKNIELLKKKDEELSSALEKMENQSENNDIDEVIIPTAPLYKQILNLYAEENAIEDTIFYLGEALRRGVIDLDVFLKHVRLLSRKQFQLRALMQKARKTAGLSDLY
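Compounds were pin-transferred onto Tsg101 binding domain (10 uM final) in HEPES pH 7.5 buffer, then FITC-PTAP peptide was added at 50 nM final. After 20 min at RT, polarization reported peptide displacement across a qHTS concentration series.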
KB-3-1 tox = qHTS assay for MDR1-selective chemotherapeutics: Primary screen using the parental adenocarcinoma cell KB-3-1; 400,000 compounds, 1.4% hits; KB-3-1 viability, CellTiter-Glo ATP luminescence, 72 h; Potency, µM (series often up to 46.1 µM), actives largely listed as cytotoxic; AID 1347075, 2019; further: on the % scale 0 is the no-effect control and ±100 the full control effect; nearly all actives have a fitted effect of over 60% in size
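Cytotoxicity in the drug-sensitive parental line KB-3-1 was scored as loss of CellTiter-Glo luminescence following 72 h incubation with compound. Values come from curve fitting of normalized concentration-response data.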
SW480 rereplic = A quantitative high throughput screen for small molecules that induce DNA re-replication in SW480 colon adenocarcinoma cells | Potency, µM (titrated, usually from 46.1 µM), inactives show at the highest dose re-replication activation, usual class: activators | 340,000 compounds, 1.8% hits | AID 624297, 2012 | SW480 DNA re-replication, Hoechst DNA content imaging, 48 h; further: % of control where 0% means no effect; nearly all actives have a fitted effect of over 55% in size
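Readout is total intensity of Hoechst-stained nuclei, excited at 405 nm and collected at 500-530 nm. Compound treatment lasted 48 hr at 37 C in 5% CO2 before staining.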
RGS4 inh = Inhibitors of Regulator of G Protein Signaling (RGS) 4: qHTS | Transcreener GDP fluorescence polarization, RGS4-accelerated GTP hydrolysis | Potency, µM (series often up to 114 µM), for the others: top-dose activity change, negative = inhibition, hits mostly inhibitors | 390,000 compounds, 0.039% hits | AID 504845, 2011; further: on the % scale 0 is the no-effect control and ±100 the full control effect; nearly all actives have a fitted effect of over 75% in size
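MLSMR compounds (23 nl, pin-transferred) preincubated 10 min at room temperature with a 500nM (2x) first reagent, then RGS4 at 900nM (2x) plus Transcreener GDP mix added; fluorescence polarization (620/688 nm) read before and after 90 min at 30 °C.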
Active calls of the source: *; i = inactive; u = inconclusive; x = no result shown; [ ] = dose if it differs, or a comment. This is a sample that favours compounds with a hit; in the whole collection about 6.6% have one here. Unless noted, the call rests on the fitted dose curve; in most records, active means well fitted curve in the direction sought with a large enough effect; inconclusive means small, poorly fitted or top-dose-only effect, or another doubt; inactive means no such curve, though single readings can be large; an effect the other way counts as inactive or inconclusive. Potency means the concentration at half of the fitted maximal effect.

SMILES | KB-V1 cytotox | MCF10A rerep | PTAP TSG101 blk | KB-3-1 tox | SW480 rereplic | RGS4 inh
COc1ccc(NC(=O)CSc2nc3c(oc4ccccc43)c(=O)n2-c2ccc(C)c(C)c2)cc1 | i | x | x | i | x | -25.0%
CC1CCC(C(C)C)C(OCC(O)CNC(C)(C)C)C1 (stereo not given) | i | 12.0% | -0.4% | i | 1.9% | -5.5%
Cc1ccc(C(=O)N2CCN(Cc3ccc4c(c3)OCO4)CC2)o1 | i | -3.4% | -2.8% | i | -3.2% | 21.2%
CC(CNC(=O)c1ccc2c(c1)nc1n2CCCCC1)c1ccccc1 (stereo not given) | i | x | x | i | x | -2.2%
COc1ccc(C(=O)NCC2(c3ccc(OC)c(OC)c3)CCCC2)cc1OC | u | x | x | i | x | x
O=[N+]([O-])c1ccc(O)c(/C=N/Nc2ccccn2)c1 | i | u | 0.5% | u | 1.3µM* | 19.5%
COCCN(C(=O)c1snc(C(N)=O)c1N)C(C(=O)NC1CCCCC1)c1ccc(F)cc1 (stereo not given) | i | 16.4µM* | 0.7% | i | u | -4.5%
Cc1ccc(C)c(NS(=O)(=O)c2ccc(OCC(=O)N3CCOCC3)cc2)c1 | i | 2.6% | -4.7% | i | -9.3% | 6.1%
Cn1nc([N+](=O)[O-])nc1Oc1ccccc1 | u | -16.2% | 0.0% | i | -3.0% | 22.5%
COc1ccc(C2=C(C=C(C#N)C#N)C(c3ccccc3C)c3ccccc3O2)cc1OC (stereo not given) | 14.6µM* | -52.9% | 1.0% | i | u | -41.2%
CN1CCN(/C=N/c2c(C#N)cnn2Cc2ccccc2)CC1 | 10.3µM* | -2.4% | -3.5% | i | -3.7% | -15.7%
Brc1cccc[n+]1Cc1ccc(C[n+]2ccccc2Br)cc1 | i | x | x | u | x | x
COc1cccc(-c2noc(C3CCCN(C(=O)CC(C)(C)C)C3)n2)c1 (stereo not given) | i | 0.461µM* | -3.9% | i | 24.0% | -12.7%
CC1CCCN(c2nc3ccsc3c(=O)s2)C1 (stereo not given) | 16.4µM* | 18.4µM* | -2.4% | u | 18.4% | 39.9%
O=C1C=CC(=O)N1N(c1ccccc1)c1ccccc1 | i | 5.17µM* | -3.9% | i | u | u
CCOc1ccc(CNC(=O)c2ccc3c(c2)c(C)c(C)n3Cc2ccc(Cl)cc2)cc1 | i | x | x | i | x | 12.0%
CCc1cc(C(=O)Nc2cc(S(=O)(=O)N(CC)CC)ccc2N2CCOCC2)sc1C | i | u | -1.7% | i | -2.1% | -9.2%
CCOc1ccc(CC(=O)Nc2c(C(=O)Nc3ccc(OC)cc3OC)oc3ccccc23)cc1 | i | x | x | i | x | -6.3%
CCOc1ccc2nc(N3CCCC(C(=O)Nc4ccccc4CC)C3)sc2c1 (stereo not given) | i | x | x | i | x | 10.6%
COc1cc(NS(=O)(=O)c2ccc(Br)s2)cc(OC)c1 | 16.4µM* | 5.2% | -3.1% | u | 0.5% | -15.9%
Oc1c(C(Nc2cccc(C(F)(F)F)c2)c2ccncc2)ccc2cccnc12 (stereo not given) | u | u | -0.7% | i | 11.6µM* | -31.0%
C[C@H](Cc1ccc(O)c(O)c1)[C@@H](C)Cc1ccc(O)c(O)c1 | i | x | x | i | x | 15µM*
CCn1c(=O)c(C(=O)NCCc2ccc(OC)c(OC)c2)c(O)c2ccccc21 | i | u | -4.3% | i | 7.9% | 2.5%
COc1ccc(OC)c(-c2nnc3n2N=C(c2ccc(OC)c(OC4CCCC4)c2)CS3)c1 | 4.61µM* | u | -1.6% | 0.92µM* | 0.731µM* | -38.1%
COc1ccc(-c2cc(C(=O)OCc3ccccn3)c3ccccc3n2)cc1 | i | u | -3.7% | i | 13µM* | 6.3%
